3CLpro inhibitor – SARS-CoV 3CLpro protease inhibition. recombinant SARS-CoV 3CLpro, quenched FRET peptide cleavage. inhibition, % at 6 µM. 290,000 tested, 0.14% active. AID 1706; in the data active = inhibition above about 12%
GDH-TPI inh – GDH-TPI coupled enzyme inhibition counter-screen; AID 588335; 360,000 tested, 1.2% active; GDH-TPI coupled enzyme counterscreen, NADH absorbance; inhibition, % at 4.8 µM; in the data active = inhibition above about 30%;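 also: 0% = DMSO wells and 100% = wells lacking the enzyme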
PrPC surface inh – inhibitors of human cell surface prion protein PrPC | P04156 | TR-FRET read-out | inhibition, % at 13.8 µM | 370,000 tested, 0.43% active; in the data active = inhibition above about 24%; also: 0% = median of the test wells and 100% = reference compound wells
Vc quorum ag-1 – induces V. cholerae light production without autoinducers. V. cholerae BH1578 lux reporter, luminescence, 6 h. activation, % at 18.7 µM. 350,000 tested, 0.16% active. AID 588436; in the data active = activation mostly above about 9.7%, no sharp cut-off
Mtb FBA inh – inhibits M. tuberculosis FBA enzyme | P9WQA3 | purified M. tuberculosis FBA, fluorescence read-out | inhibition, % at 1 µM | 360,000 tested, 2.3% active | AID 588726; in the data active = inhibition above about 27%;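 also: 0% = vehicle and 100% = reference inhibitor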
Target sequence (P9WQA3 whole entry, looked up): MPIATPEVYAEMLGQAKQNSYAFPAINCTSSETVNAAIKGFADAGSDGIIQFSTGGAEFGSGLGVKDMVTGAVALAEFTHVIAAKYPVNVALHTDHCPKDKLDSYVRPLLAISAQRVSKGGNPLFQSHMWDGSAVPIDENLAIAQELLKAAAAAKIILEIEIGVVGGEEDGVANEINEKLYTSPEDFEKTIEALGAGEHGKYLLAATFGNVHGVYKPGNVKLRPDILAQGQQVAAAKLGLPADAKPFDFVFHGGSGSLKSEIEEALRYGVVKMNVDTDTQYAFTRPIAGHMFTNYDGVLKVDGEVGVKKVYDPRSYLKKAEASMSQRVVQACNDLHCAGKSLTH
Vc quorum ag-2 – quorum light induction in BH1578 reporter strain | shares compounds with Vc quorum ag-1 | V. cholerae BH1578 lux reporter, luminescence, 6 h | AID 602243 | 620 tested, under 10 active | activation, % at 50 µM; call rule not given here
An asterisk follows results filed as active; i = inactive; / = no result shown. Hits are enriched below; roughly 3.9% of the tested compounds scored in any of these assays.

SMILES | 3CLpro inhibitor | GDH-TPI inh | PrPC surface inh | Vc quorum ag-1 | Mtb FBA inh | Vc quorum ag-2
CCc1ccc(NS(=O)(=O)c2cccs2)cc1 | -4.4 | 6.4 | -1.1 | 21.4* | 1.0 | 0.8
CCCN1CCN(C(=O)CCCNC(=O)Cn2cnc3sc(C)c(C)c3c2=O)CC1 | 1.7 | -11.1 | -0.1 | 14.3 | -3.8 | 4.6
CC(C)NC(=S)N/N=C/c1c[nH]c2ccccc12 | 3.9 | 23.1 | -0.6 | i | 1.4 | /
CCN(CC)C(=O)c1sc(NC(=O)Cc2ccc(OC)cc2)c(C#N)c1C | 1.5 | 0.3 | -2.0 | 16.7* | -0.6 | 0.1
O=C(c1cc(-c2ccc3c(c2)OCO3)on1)N1CCN(c2ccc(F)cc2)CC1 | -3.5 | 3.4 | -2.1 | 12.5 | 2.2 | 0.2
CCCCc1ccc(S(=O)(=O)NC(=O)C2(C)CCN2C(=O)CCc2cccs2)cc1 (stereo unspecified) | / | -0.9 | 0.3 | -0.5 | -2.4 | /
O=C(Cn1cccc1C(=O)c1ccccc1)NCCN1CCCCCC1 | 2.6 | 7.2 | -6.3 | 12.5 | -0.8 | -0.2
COc1ccccc1NC(=O)CN1CCN(C(=O)C2CCCO2)CC1 (stereo unspecified) | -0.8 | 3.1 | 5.2 | 21.8 | -0.1 | 6.3
Cc1ccc(C)c(N2CCN(C(c3ccc(N(C)C)cc3)c3nnnn3C(C)(C)C)CC2)c1 (stereo unspecified) | 0.5 | 6.6 | -0.8 | 37.6* | 7.2 | 0.0
CCc1ccc2c(CN3CCN(Cc4ccccc4)CC3)cc(=O)oc2c1 | -3.7 | 5.0 | -1.4 | -0.6 | 2.0 | /
Cc1ccccc1OC(C)c1nc(-c2ccccc2)no1 (stereo unspecified) | 1.1 | 0.3 | -0.5 | 12.5 | 3.9 | 0.0
O=C(CNc1cc(S(=O)(=O)N2CCOCC2)ccc1N1CCCC1)Nc1ccc(Cl)cc1 | / | 0.0 | -4.8 | 96.9* | 0.2 | 0.0
COc1ccc(C)c2sc(N3CCCC3)nc12 | -2.9 | -4.6 | -0.4 | 27.8* | -0.7 | 1.1
CC(C)[C@H]1COCCS(=O)(=O)N1Cc1cccc(Cl)c1 | -7.7 | -2.8 | 1.0 | -0.4 | -4.9 | /
Cn1c(=O)c2c(nc(SCCN3CCOCC3)n2Cc2cccc3ccccc23)n(C)c1=O | 0.7 | -12.2 | 10.6 | 12.5 | 6.3 | 0.3
COc1ccccc1NC(=O)CN1CCN(c2ccccc2F)CC1 | 4.8 | 11.9 | -1.9 | 35.4* | 6.4 | 95.6
CN1CCC(OC(c2ccccc2)c2ccccc2)CC1 | -1.9 | -2.6 | -12.0 | 6.2 | 0.1 | /
CCc1cc(C(=O)NCC(C)(C)N2CCOCC2)sc1C | / | -2.4 | -5.7 | i | 0.1 | /
CC(C)CCNC(=O)C1(C)CCN1Cc1ccc2ccccc2c1 (stereo unspecified) | / | -7.5 | -1.7 | i | -0.4 | /
COc1cc(C=C2C(=O)c3ccccc3C2=O)cc(OC)c1OC | -7.5 | 0.9 | -1.8 | -0.6 | -5.4 | /
COc1cccc(OCC(=O)NC2CCCCC2)c1 | 0.8 | 5.0 | -1.2 | 36.9* | -1.0 | 39.2
O=C(NCc1ccco1)C1CCCN1S(=O)(=O)c1ccc2ccccc2c1 (stereo unspecified) | -2.3 | -0.8 | -0.5 | 14.3 | 3.4 | 0.2
CC(=O)N1CCc2cc(S(=O)(=O)NCCC(=O)NCc3ccc(Cl)cc3)ccc21 | / | / | 13.0 | / | / | /
COc1cccc(-c2csc(NC(=O)Oc3ccccc3)n2)c1 | 0.2 | 4.1 | -2.4 | -0.6 | 1.4 | /
CCCCn1c(-c2csc3ccccc23)n[nH]c1=S | 1.5 | -2.0 | 7.5 | i | 0.7 | /
SMILES | 3CLpro inhibitor | GDH-TPI inh | PrPC surface inh | Vc quorum ag-1 | Mtb FBA inh | Vc quorum ag-2
Cc1cccc(CNC(=O)c2ccccc2NC(=O)C2=CSCCO2)c1 | -3.9 | 11.1 | 0.0 | -0.2 | -0.9 | /
CCC(=O)c1coc2ccc(O)cc12 | -2.8 | -0.8 | -10.0 | 25.0* | -2.3 | 0.4
COc1ccc(CN(C)CC(=O)Nc2cccc(S(=O)(=O)N(C)c3ccccc3)c2)c(OC)c1 | / | -14.5 | -6.7 | i | -1.4 | /
COc1ccc(C(CNC(=O)c2cccc(S(=O)(=O)Nc3cccc(C)c3)c2)N2CCOCC2)cc1 (stereo unspecified) | / | -4.3 | 5.5 | i | -2.4 | /
CC(C)(C)OC(=O)NCCCC(CCCNC(=O)OC(C)(C)C)C(=O)O | -3.9 | 9.1 | 0.2 | 12.5 | -1.5 | 0.2
COc1ccc(CC(=O)N2CCC(Nc3nc4ccccc4n3Cc3ccc(F)cc3)CC2)cc1 | 0.0 | -3.5 | 4.8 | 15.4* | -1.5 | 0.1
